From PubChem BioAssay AID588342 (National Center for Advancing Translational Sciences (NCATS), 2011)
The whole screen tested about 360,000 compounds, of which about 25,000 (6.9%) were called active. About 9% were inconclusive and are not listed. For the sample, actives were picked, then their nearest neighbours and some compounds at random. A number with no mark means an inactive call. The call rests on the fitted dose curve; in most records, active means well fitted inhibition curve with a large enough effect; inconclusive means small, poorly fitted or top-dose-only effect; inactive means flat fitted curve, though single readings scatter.

Target: Luciferin 4-monooxygenase (Photinus pyralis) (UniProt P08659)
Assay: qHTS profiling assay for firefly luciferase inhibitor/activator using purifed enzyme and Km concentrations of substrates (counterscreen for miR-21 project); further: nearly all actives have a fitted effect of over 55% in size;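 on activity change, negative = inhibition: plate controls were vehicle for no effect and reference inhibitor for full effect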
Conditions: purified FLuc, luminescence inhibition; series mostly up to 57.5 µM; activity change, negative = inhibition: at the top concentration
Method in brief: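 Biochemical qHTS of compounds, final roughly 60 µM downward over six points, against 10 nM purified firefly luciferase using Km concentrations of substrates (10 uM D-luciferin, 10 uM ATP) in Tris acetate pH 7.5 buffer; luminescence output.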
Potency means the concentration at half of the fitted maximal effect.

Sequence of Luciferin 4-monooxygenase (Photinus pyralis) (P08659 whole entry, looked up): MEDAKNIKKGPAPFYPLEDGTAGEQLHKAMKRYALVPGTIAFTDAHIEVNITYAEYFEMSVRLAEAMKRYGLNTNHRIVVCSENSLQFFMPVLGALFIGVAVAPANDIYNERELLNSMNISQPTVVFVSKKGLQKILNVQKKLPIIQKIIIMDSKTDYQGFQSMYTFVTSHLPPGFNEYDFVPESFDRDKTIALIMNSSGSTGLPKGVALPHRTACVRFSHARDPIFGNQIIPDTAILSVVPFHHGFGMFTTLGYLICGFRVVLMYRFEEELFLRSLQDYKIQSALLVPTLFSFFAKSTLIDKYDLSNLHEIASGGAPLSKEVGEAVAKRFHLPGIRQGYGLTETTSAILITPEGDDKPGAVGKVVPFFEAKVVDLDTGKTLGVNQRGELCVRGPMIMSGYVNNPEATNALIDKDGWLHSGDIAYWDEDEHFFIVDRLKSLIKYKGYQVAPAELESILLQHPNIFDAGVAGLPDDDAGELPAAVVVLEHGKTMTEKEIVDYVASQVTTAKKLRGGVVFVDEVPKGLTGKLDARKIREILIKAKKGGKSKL

SMILES | activity change, negative = inhibition [%] | Potency
CC[N+]1(CC)CC2=Cc3ccccc3CC2C1 (configuration not stated) | -0.581 | –
Cc1nc(SCC(=O)NC2CCCCC2C)c(C#N)c(C)c1C (configuration not stated) | -0.552 | –
Cn1c(=O)c(C(=O)O)nn(-c2ccccc2)c1=O | -0.0194 | –
Cc1ccc(C2(C)NC(=O)N(CC(=O)Nc3ccccc3C(=O)N3CCCCC3)C2=O)cc1 (configuration not stated) | 0.472 | –
O=C(CCN1C(=O)C2C3CCC(C3)C2C1=O)Nc1ccc(Cl)cc1Cl (configuration not stated) | -0.123 | –
CCCCOc1ccc(C(=O)N2CC(=O)Nc3ccc(Br)cc3C2c2ccc(F)cc2)cc1 (configuration not stated) | 2.33 | –
O=C(Nc1ccccc1N1CCN(c2ccccc2)CC1)c1cccc(F)c1 | -0.474 | –
O=C(NC(=S)Nc1ccc(NC(=O)c2cccs2)cc1)c1ccc([N+](=O)[O-])cc1 | 0.372 | –
O=C(c1ccc(Oc2ccc(Cl)cc2)c([N+](=O)[O-])c1)N1CCCC1 | 7.17 | –
COc1cc2nc(SCc3ccc(F)cc3)n3nc(CCn4c(C)nc5ccccc54)nc3c2cc1OC | 3.7 | –
Cc1nn(C)c2c1c(C(F)(F)F)cc(=O)n2C(C)C(=O)NCc1ccc(Cl)cc1 (configuration not stated) | -6.42 | –
Cc1cc(N)n2nc(-c3ccc(C(C)(C)C)cc3)cc2n1 | – | 0.601 µM (active)
O=C1N=C(N2CCOCC2)S/C1=C\C=C/c1ccccc1 | – | 10.7 µM (active)
O=C(Cn1c(-c2cncs2)nc2ccccc21)NC1CCCC1 | 2.57 | –
O=C1Cc2cc(S(=O)(=O)Nc3ccc(OC(F)(F)F)cc3)cc3c2N1CCC3 | 3.14 | –
COc1ccc(CNC(=O)CNC(=O)c2sc3ccccc3c2Cl)cc1OC | -0.179 | –
CSc1nccc(NC(=O)c2ccc(C(C)(C)C)cc2)n1 | – | 1.9 µM (active)
COc1cc2ccccc2cc1C(=O)Nc1nc(C)c(C(C)=O)s1 | – | 4.78 µM (active)
COc1cccc(NC(=O)c2ccc(Cn3cc([N+](=O)[O-])cn3)o2)c1 | -4.26 | –
COc1cc2ccccc2cc1C(=O)Nc1ccc(N2CCOCC2)cc1 | 7.87 | –
CC12CCC(=O)N1C(C(=O)Nc1ccc(F)c(F)c1F)CS2 (configuration not stated) | -0.97 | –
O=C(O[C@H]1[C@H](Cc2ccccc2)NS(=O)(=O)[C@H]2C[C@@H]3C=C[C@]12O3)c1ccc([N+](=O)[O-])cc1 | 4.04 | –
Cc1ccc(-c2cn3cc([N+](=O)[O-])ccc3n2)cc1 | – | 0.757 µM (active)
CN(CC(=O)Nc1ccc(Cl)cc1)C(=O)c1ccc(COc2ccccc2)cc1 | 7.64 | –
Cc1nc2ccn(Cc3cccnc3)c(=O)c2cc1C(=O)N1CCN(c2ccccc2F)CC1 | -2.88 | –
CCOC(=O)c1ccc(NC(=O)Cn2c(=O)cc(C)c3c(C)nn(-c4cccc(F)c4)c32)cc1 | -1.71 | –

SMILES | activity change, negative = inhibition [%] | Potency
CCc1ccc(C(=O)COC(=O)c2ccco2)cc1 | – | 0.478 µM (active)
CCC(=O)N1CCc2cc(S(=O)(=O)NCCC(=O)Nc3cccc(C)c3C)ccc21 | -11.4 | –
Cc1ccc(S(=O)(=O)N2CCCCC2)cc1C(=O)N1CCN(CCO)CC1 | 3.12 | –
CCc1nc2cccnc2n1-c1ccc(CC(=O)Nc2c(C)cccc2C)cc1 | -0.458 | –
CCCN1Cc2cccc(C(=O)Nc3ccc(S(=O)(=O)N4CCCCCC4)cc3)c2C1=O | -0.216 | –
COC(=O)c1ccc(NC(=O)c2cccc3c2C(=O)N(C2CCCCC2)C3)cc1 | 0.21 | –
CCc1ccc(S(=O)(=O)c2nnn3c2nc(NCc2ccccc2OC)c2cc(Cl)ccc23)cc1 | -0.594 | –
COc1ccc(CCNC(=O)CCc2ccccc2O)cc1OC | 3.81 | –
CCCOc1ccc(C(=O)NCCc2ccccc2)cc1 | – | 1.07 µM (active)
CN(C)C(=O)COC(=O)c1cccc(S(=O)(=O)N2CC3(C)CC2CC(C)(C)C3)c1 (configuration not stated) | 2.76 | –
COc1ccc(-c2cn3ccc(C)cc3n2)cc1 | – | 0.19 µM (active)
CC(C)OCCCNC(=O)CNC(=O)c1cccs1 | 0.296 | –
O=c1c2ccccc2nc(N/N=C/c2ccccc2)n1O | – | 1.51 µM (active)
O=C(c1ccc2c(c1)N(Cc1ccccc1F)C(=O)c1ccccc1S2(=O)=O)N1CCOCC1 | -3.29 | –
CCOC(=O)/C(C#N)=C/c1ccc(OCC(=O)Nc2ccccc2)c(OC)c1 | -13.1 | –
Cc1c(C(=O)NCc2ccccc2)cnn1-c1ccccc1 | -24.9 | –
CCOc1ccc(NC(=O)CCC(=O)NNC(=O)NC2CCCCC2)cc1 | 1.41 | –
O=C(NCc1ccco1)C1(c2ccc(Cl)cc2)CCCC1 | 5.76 | –
O=C(NCCc1ccccc1)c1ccc2c(c1)N(Cc1ccccc1)C(=O)c1ccccc1S2(=O)=O | -0.938 | –
Cc1ccc(N(NC(=O)C(C)(C)O)C(=O)c2ccccc2)cc1C | 6.23 | –
CCc1nnc(NC(=O)CCCSc2nc3ccccc3[nH]2)s1 | -6.22 | –
CC1CCCCN1Cc1c(O)ccc2c(=O)c(-c3cccc(Cl)c3)c(C(F)(F)F)oc12 (configuration not stated) | -3.84 | –
Cc1cc(C)c2nc(NC(=O)C3CCCO3)sc2c1 (configuration not stated) | – | 3.79 µM (active)
COc1ccc(C2COC(=O)C2=N)c(NC(=O)c2ccccc2)c1 (configuration not stated) | 4.01 | –
COc1cc(OC)cc(C(=O)OCC(=O)Nc2sccc2C(N)=O)c1 | – | 15.1 µM (active)
O=C(COC(=O)CNC(=O)c1ccco1)Nc1ccc(F)cc1 | -0.0434 | –
